Measurements from PubChem BioAssay AID1159580 (chemical genetic matrix, 2015).
Values joined by “and” are separate entries in the source; they are usually repeats but may differ in a detail not shown here. Identical values can stand only once. Among all 5,500 compounds or so, about 2,000 (36%) were called active. About 18% were inconclusive and are not listed. No stated cut-off is given here; in the data, active means normalized growth mostly below about 0.91 (no sharp cut-off); inconclusive means no clear call, values can overlap the other calls; inactive means mostly above about 0.92. The list shows a part of the results.

Experiment: chemical genetic growth profiling, strain panel (AID 1159580);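 further: tested at 20 µM; growth read once vehicle control cultures reached saturation at 30 °C; 1 = growth at the plate median or of vehicle wells; lower values mean less growth of the strain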
Settings: S. cerevisiae deletion strains, growth OD

Measured: normalized growth

COC(=O)[C@@H]1C(O)CC[C@H]2CN3CCc4c([nH]c5ccccc45)[C@@H]3C[C@@H]21 (some centres not stated)
inactive: locus YAL013W, strain DEP1, hits give low values 0.998 | locus YAL021C, strain ccr4, hits give low values 1.01 | locus YAL026C, strain drs2, hits give low values 1.01 | locus YAL030W, strain snc1, hits give low values 1.01 | locus YBL061C, strain skt5, hits give low values 1.01 | locus YBR009C, strain hhf1, hits give low values 0.998 | locus YBR021W, strain FUR4, hits give low values 1.01 | locus YBR023C, strain chs3, hits give low values 1.02 | locus YBR171W, strain sec66, hits give low values 1.02 | locus YBR229C, strain ROT2, hits give low values 0.99 | locus YBR231C, strain swc5, hits give low values 0.999 | locus YBR279W, strain paf1, hits give low values 1.02 | locus YCL011C, strain gbp2, hits give low values 1.01 | locus YCL016C, strain dcc1, hits give low values 1.02 | locus YCL029C, strain bik1, hits give low values 0.993 | locus YCL061C, strain MRC1, hits give low values 1.01 | locus YCL069W, strain vba3, hits give low values 1.01 | locus YCR088W, strain abp1, hits give low values 1.01 | locus YDL005C, strain med2, hits give low values 1.01 | locus YDL035C, strain GPR1, hits give low values 0.994 | locus YDL040C, strain nat1, hits give low values 1.01 | locus YDL074C, strain BRE1, hits give low values 1.01 | locus YDL101C, strain DUN1, hits give low values 0.99 | locus YDL134C, strain PPH21, hits give low values 0.996 | locus YDL185W, strain tfp1, hits give low values 0.971 | locus YDL192W, strain arf1, hits give low values 0.983 | locus YDR001C, strain nth1, hits give low values 1.02 | locus YDR069C, strain doa4, hits give low values 0.999 | locus YDR101C, strain arx1, hits give low values 1 | locus YDR137W, strain rgp1, hits give low values 1.02 | locus YDR150W, strain NUM1, hits give low values 0.973 | locus YDR159W, strain sac3, hits give low values 0.996 | locus YDR162C, strain NBP2, hits give low values 1.02 | locus YDR195W, strain ref2 1.02 | locus YDR297W, strain sur2, hits give low values 1.03 | locus YDR318W, strain mcm21, hits give low values 0.981 | locus YDR334W, strain swr1, hits give low values 1.02 | locus YDR335W, strain msn5, hits give low values 1.02 | locus YDR388W, hits give low values 0.999 | locus YDR392W, strain spt3, hits give low values 0.92 | locus YDR502C, strain sam2, hits give low values 1.01 | locus YEL003W, strain gim4, hits give low values 1.02 | locus YEL037C, strain rad23, hits give low values 1.03 | locus YEL061C, strain CIN8 (second series), hits give low values 1.02 | locus YEL061C, strain CIN8, hits give low values 0.998 | locus YER015W, strain faa2, hits give low values 1.01 | locus YER016W, strain bim1, hits give low values 1.02 | locus YER110C, hits give low values 0.982 | locus YER111C, strain swi4, hits give low values 1.01 | locus YER155C, strain BEM2 (second series), hits give low values 1.01 | locus YER155C, strain BEM2, hits give low values 0.992 | locus YER167W, strain BCK2, hits give low values 0.979 | locus YFR010W, strain ubp6, hits give low values 1.01 | locus YGL078C, strain dbp3, hits give low values 0.982 | locus YGL086W, strain mad1, hits give low values 0.955 | locus YGL167C, strain pmr1, hits give low values 1.01 | locus YGL173C, strain kem1, hits give low values 1 | locus YGL227W, strain vid30, hits give low values 1.02 | locus YGL240W, strain doc1, hits give low values 0.992 | locus YGL248W, strain PDE1, hits give low values 0.982 | locus YGL253W, strain hxk2, hits give low values 1.02 | locus YGR078C, strain PAC10, hits give low values 1 | locus YGR135W, strain pre9, hits give low values 1.01 | locus YGR229C, strain SMI1, hits give low values 1.03 | locus YGR252W, strain gcn5, hits give low values 1.01 | locus YHR013C, strain ard1, hits give low values 1.02 | locus YHR027C, strain rpn1, hits give low values 1.02 | locus YHR030C, strain SLT2, hits give low values 0.991 and 1.02 | locus YHR079C, strain IRE1 (second series), hits give low values 1.01 | locus YHR079C, strain IRE1, hits give low values 1.02 | locus YHR094C, strain hxt1, hits give low values 0.974 | locus YHR129C, strain ARP1, hits give low values 0.998 | locus YHR142W, strain chs7, hits give low values 1.02 | locus YHR200W, strain rpn10, hits give low values 0.988 | locus YIL066C, strain RNR3, hits give low values 0.984 | locus YIL073C, strain SPO22, hits give low values 0.915 | locus YIL125W, strain kgd1, hits give low values 0.981 | locus YIR030C, strain dcg1, hits give low values 0.994 | locus YJL092W, strain hpr5, hits give low values 1.01 | locus YJL095W, strain BCK1 (second series), hits give low values 1 | locus YJL095W, strain BCK1, hits give low values 1.03 and 1.02 | locus YJL115W, strain asf1, hits give low values 1.02 | locus YJL129C, strain trk1, hits give low values 1.03 | locus YJL134W, strain LCB3, hits give low values 0.985 | locus YJL154C, strain vps35, hits give low values 1.02 | locus YJL164C, strain tpk1, hits give low values 0.999 | locus YJL166W, strain qcr8, hits give low values 1.01 | locus YJL168C, strain set2, hits give low values 1 | locus YJL187C, strain SWE1 (second series), hits give low values 0.995 | locus YJL187C, strain SWE1, hits give low values 1.01 | locus YJR043C, strain POL32, hits give low values 0.998 | locus YJR066W, strain TOR1, hits give low values 0.954
